Screening results from PubChem BioAssay.
Pin1 inhibitor: human Pin1 inhibition; Pin1 FP peptide displacement, HiFluor488, 10 min; Potency, µM (top dose mostly 115 µM), without a hit: top-dose activity, negative = inhibition, actives largely listed as inhibitors; 390,000 tested, 0.009% active; AID 504891; active = well fitted inhibition curve with a large enough effect in the polarisation, with a control signal flat, not every such curve was filed as active; inconclusive = small, poorly fitted or top-dose-only effect, or effect the other way, or a change in a side signal; inactive = no such curve, though single readings can be large or run the other way; the % refers to the polarisation; note: potency is the fitted concentration of half-maximal effect; % is set by controls: 0 for no effect and ±100 for the full control effect
Target sequence (Q13526 whole entry, looked up): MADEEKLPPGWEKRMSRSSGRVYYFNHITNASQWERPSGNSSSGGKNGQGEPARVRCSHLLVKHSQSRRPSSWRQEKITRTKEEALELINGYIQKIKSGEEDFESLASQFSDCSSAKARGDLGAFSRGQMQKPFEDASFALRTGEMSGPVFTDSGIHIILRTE
TrxR1 substrate: is turned over as a substrate by rat TrxR1. 390,000 tested, 0.01% active. Potency, µM (top dose mostly 114 µM), without a hit: at the top dose activity change, negative = substrate turnover. purified TrxR1 substrate turnover, NADPH consumption readout; note: potency is the fitted concentration of half-maximal effect; % is set by controls: 0 for no effect and ±100 for the full control effect; nearly all actives have a fitted effect of over 50% in size
Target sequence (O89049 whole entry, looked up): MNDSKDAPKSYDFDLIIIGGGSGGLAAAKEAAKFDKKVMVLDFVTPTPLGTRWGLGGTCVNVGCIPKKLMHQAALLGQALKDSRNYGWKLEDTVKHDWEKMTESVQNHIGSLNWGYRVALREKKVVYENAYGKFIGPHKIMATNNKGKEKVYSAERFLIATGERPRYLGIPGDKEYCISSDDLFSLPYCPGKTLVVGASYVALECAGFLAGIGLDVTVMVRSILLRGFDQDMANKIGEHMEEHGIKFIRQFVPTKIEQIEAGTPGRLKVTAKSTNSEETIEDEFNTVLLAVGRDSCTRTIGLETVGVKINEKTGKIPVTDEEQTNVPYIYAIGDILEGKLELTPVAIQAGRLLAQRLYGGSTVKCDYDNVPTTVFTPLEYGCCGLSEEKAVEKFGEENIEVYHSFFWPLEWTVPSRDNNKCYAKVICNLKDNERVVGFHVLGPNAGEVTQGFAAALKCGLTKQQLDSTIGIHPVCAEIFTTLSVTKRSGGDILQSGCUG
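Rat TrxR1, dispensed at 90 nM, was prereduced with 400 uM NADPH (final) for 5 min at ~22 deg C, then incubated with compound 15 min before 400 uM selenite. A first-read NADPH fluorescence drop versus no-compound background flagged substrates.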
Akt phos inh: inhibitors of Akt phosphorylation | Neuro2A IGF-stimulated pAkt S473 HTRF, 20 min; hits give low values | activity change, % for hits at 50 µM | 360,000 tested, 0.32% active | AID 651550; in the data active = activity change below about -80%; inconclusive = mostly about -51% to -80%; note: % is set by controls: 0 for no effect and ±100 for the full control effect
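Single-point screen (50 µM final compound) in Neuro2A cells stimulated 20 min with 6 nM IGF at 37 deg C. After lysis, Ser473-phosphorylated Akt read by HTRF (ex 330 nm, em 615/665 nm) as the 665/615 ratio.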
N370S GC mod: N370S glucocerebrosidase modulation, Gaucher chaperone candidate; N370S GC spleen homogenate, 4MU-glucoside fluorescence; Potency, µM (doses to about 59.4 µM), for inactives: at the top dose activity change, negative = inhibition, most hits filed as inhibitors; 330,000 tested, 0.092% active; P04062;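 note: potency is the fitted concentration of half-maximal effect; 0% = full enzyme activity and -100% = no enzyme basal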
A-T KAP1 phos: candidate therapy for ataxia-telangiectasia; Potency, µM (titrated, usually from 57.5 µM), for the others: at the top dose activation, actives largely listed as activators; 320,000 tested, 0.19% active; F2112 A-T fibroblasts, KAP-1 phosphorylation AlphaLISA; neocarzinostatin DNA damage 30 min before lysis; note: potency is the fitted concentration of half-maximal effect; % of control where 0% means no effect; nearly all actives have a fitted effect of over 45% in size
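hTERT-immortalized A-T patient fibroblasts (F2112), 500 cells/well in OPTI-MEM, 1% FBS, got compounds for 60 min, then NCS for 30 min at 37C. Lysates were then assayed for phospho-KAP-1 by AlphaLISA (anti-pKAP1 donor, anti-KAP1 acceptor beads), 6 hr at 25C.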
TrxR1 inh: inhibitors of rat thioredoxin reductase 1 | AID 588453 | 390,000 tested, 1% active | O89049 | recombinant rTrxR1, NADPH fluorescence consumption, selenite substrate | Potency, µM (doses to about 114 µM), without a hit: top-dose activity change, negative = inhibition, most hits filed as inhibitors; note: potency is the fitted concentration of half-maximal effect; % is set by controls: 0 for no effect and ±100 for the full control effect; nearly all actives have a fitted effect of over 65% in size
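Rat TrxR1 (90 nM in the dispensed reagent) was pre-reduced with 400 uM NADPH for 5 min at room temperature, then incubated with compound for 15 min. After 400 uM selenite was added, NADPH fluorescence (Ex 340/Em 450 nm) was followed for 8 min.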
An asterisk follows results filed as active; i = inactive; ? = inconclusive; . = not tested or not shown; [ ] = remark or other dose. A selection: hits, their analogues and other compounds. The true share with any hit is near 1.4%. Unless noted, calls come from the whole dose curve; as a rule, active = well fitted curve in the direction sought with a large enough effect; inconclusive = small, poorly fitted or top-dose-only effect, or another doubt; inactive = no such curve, though single readings can be large; an effect the other way counts as inactive or inconclusive.

SMILES | Pin1 inhibitor | TrxR1 substrate | Akt phos inh | N370S GC mod | A-T KAP1 phos | TrxR1 inh
COc1ccc(/C=C/C(=O)Nc2ccc3nc4c(c(Nc5ccc(OC)c(OC)c5)c3c2)CCCC4)cc1 | 6% | -5% | . | . | . | 16%
CC1CC=CC2C1C(=O)N(Cc1ccccc1)C2c1ccc(-c2ccoc2)cc1F (stereo not given) | ? | 0% | . | -1% | . | -19%
CCOC(=O)CSC(=S)NC(=O)c1ccc(OC)cc1 | -3% | -2% | i | -3% | 13% | 22µM*
O=C(c1ccc(S(=O)(=O)Cc2cc(F)ccc2F)c([N+](=O)[O-])c1)N1CCCCC1 | 1% | 0% | i | 4% | 6% | 4.5µM*
O=C(C[n+]1cccc(Cl)c1)c1ccc(F)cc1 | . | 16% | . | . | . | -25%
COc1ccccc1CNC(=O)c1ccoc1C | 5% | -2% | . | -12% | 5% | ?
CCCn1c(N2CCN(CC(=O)NCc3cccs3)CC2)nc2ccccc21 | -2% | 16%[57.1 µM] | -110%* | 0% | 0% | 22%[57.1 µM]
Cc1sc2ncnc(SCC(=O)N3c4ccccc4Sc4ccc(Cl)cc43)c2c1C | 0% | 10% | i | 12% | -7% | 12%
Cc1ccc(S(=O)(=O)N2CN(Cc3ccco3)c3nc4ccccc4nc32)cc1 | 49% | 2% | i | -2% | 1% | ?
O=C(COc1ccc(F)cc1)c1c(O)cc(O)cc1O | -1% | -10% | i | -3% | 10% | 7.1µM*
Cc1ccccc1-c1nc(CN2CCC(C(=O)NCC3CCCO3)CC2)c(C)o1 (stereo not given) | -17% | -3% | -119%* | -8% | 2% | 9%[57.1 µM]
O=C1C2C3C=CC(CC3)C2C(=O)N1c1ccc(F)cc1 (stereo not given) | 0% | 12%[57.1 µM] | i | -1% | 17% | 11%[57.1 µM]
CC1Cc2ccccc2C[N+]1(C)CC(=O)c1cccc([N+](=O)[O-])c1 (stereo not given) | . | -2% | . | . | . | -7%
N=C1/C(=C/c2coc3ccccc3c2=O)C(=O)N=C2SC(c3ccco3)=NN12 | ? | -13% | i | 6% | -1% | 50µM*
CCCOC(=O)c1ccc(NC(=O)C2C3C=CC(O3)C2C(=O)O)cc1 (stereo not given) | 0% | 1% | i | 5% | 7% | 40µM*
Cc1cccc(NC(=O)C2CC(=O)n3cnnc3S2)c1 (stereo not given) | 0% | -3% | i | -12% | -4% | 7.1µM*
COc1ccc(C(=O)CCS(=O)(=O)c2ccc(C)cc2)cc1 | 3% | 0% | i | 0% | 10% | 14µM*
Cc1cc(C)c(Cn2cnc3nc4c(cc3c2=O)CCCC4)c(C)c1 | -1% | 3%[57.1 µM] | . | . | . | 22%[57.1 µM]
O=C(CSc1nnc(-c2ccco2)n1Cc1ccccc1)c1ccccc1 | 12% | 6%[57.1 µM] | i | -12% | 6% | 2%[57.1 µM]
COc1ccc(-c2noc(-c3ccccc3C(=O)NCc3ccco3)n2)cc1 | 4% | -7%[57.1 µM] | -110%* | -3% | -4% | 1%[57.1 µM]
O=C(/C=C/c1ccc(O)cc1)c1ccc(NC2=C(N3CCCCC3)C(=O)c3ccccc3C2=O)cc1 | 28% | -10% | i | -23% | 8% | 45µM*
COc1ccc(NS(=O)(=O)c2ccc(N)c(C(=O)O)c2)cc1 | -3% | -13% | -115%* | 3%[2.35 µM] | 10% | -12%
CC(C)CNC(=O)c1ccccc1NC(=O)Nc1ccccc1 | 2% | 1%[57.1 µM] | -105%* | 7% | -1% | 8%[57.1 µM]
CC1CCN(S(=O)(=O)c2ccc(Oc3ccc([N+](=O)[O-])cc3)cc2)CC1 | 6% | 2%[57.1 µM] | -81%* | -12% | -3% | 5%[57.1 µM]
O=c1c(Cc2ccccc2)c(O)nc2n1CCS2 | 1% | -8% | i | 5%[12.8 µM] | -1% | -7%
SMILES | Pin1 inhibitor | TrxR1 substrate | Akt phos inh | N370S GC mod | A-T KAP1 phos | TrxR1 inh
C/C(=N\NC(=O)Cc1cccn1C)c1ccco1 | 3% | -3% | i | -4% | 4% | ?
CC(=O)ON(C(C)=O)c1ccc(/C=C2\C=Cc3ccccc32)cc1 | . | 0% | . | . | . | -8%
Nc1ccc(C(Cc2ccnc3ccccc23)Cc2ccnc3ccccc23)cc1 | . | -5% | . | . | . | 11%
Cc1nn2c(=O)cc(COC(=O)c3ccccc3NC(=O)c3cccs3)nc2s1 | 3% | 5%[57.1 µM] | . | . | . | 7%[57.1 µM]
O=C(O)CCSc1nnc(CNc2ccc(Cl)cc2)n1Cc1ccccc1 | 0% | -1%[57.1 µM] | i | 13% | 3% | 3%[57.1 µM]
N#CC1(C#N)OC12CCS(=O)(=O)c1ccccc12 (stereo not given) | 3% | 1% | i | . | . | 50µM*
Cc1cc(OC(C)C(=O)NC(Cc2c[nH]c3ccc(O)cc23)C(=O)O)c2c(C)c(C)c(=O)oc2c1 (stereo not given) | -13% | 25% | i | 0% | -15% | 11µM*
CCSc1nc2ccccc2n1C(=O)/C=C\c1ccc(OC)c(OC)c1 | 0% | -1% | i | 6% | 18µM* | -16%
CCOc1cc(CNc2ccc(O)cc2)ccc1OCc1ccc(Cl)cc1 | ? | -8% | . | . | . | 50µM*
CC(C)CN(C)c1ccc(/C=C2\C=Cc3ccccc32)cc1 | . | -3% | . | . | . | 45µM*
CN1CCN(Nc2nn3c(=O)c4ccccc4nc3s2)CC1 | 1% | . | . | . | . | .
O=[S+]([O-])(c1c(F)cccc1F)N1CCN([S+](=O)([O-])c2c(F)c(F)c(F)c(F)c2F)CC1 | 1% | . | . | . | . | .
Cc1[nH]n2c(=O)c3c(nc2c1-c1cccc2ccccc12)CCC3 | 5% | 7% | -114%* | -11% | 1% | -2%
COc1ccc(-c2nc(CS(=O)(=O)CC(=O)NC3CCCCCC3)c(C)o2)cc1 | 6% | 6% | i | ? | -20% | -5%
CCN1CCc2nc(SCC(=O)Nc3ccc(OC)cc3)c(C#N)cc2C1 | ? | -1% | i | 1% | 7% | 18µM*
CCOC(=O)CSc1nsc(SCC(=O)OCC)c1C#N | 2% | -7% | i | -3% | 7% | 1%
COc1ccc(N2CCN(CC(=O)Nc3nc4c(s3)CC(C)CC4)CC2)cc1 (stereo not given) | 1% | -8% | -120%* | 3% | 7% | -9%
CCCCCCCCCCCCCC(=O)Nc1ccc(/C=C/c2ccnc3ccccc23)cc1 | . | -7% | . | . | . | -9%
CCOc1cc(CN2CCN(S(=O)(=O)c3ccc(C)cc3)CC2)ccc1OC | -5% | -6% | . | . | . | -10%
CCOC(=O)C1CN(S(=O)(=O)c2ccc(C)cc2)c2ccccc2O1 (stereo not given) | 0% | -5% | i | -11% | -3% | 3.2µM*
C=CCN1CCN(C(c2ccccc2)c2nnnn2CCC(C)C)CC1 (stereo not given) | 0% | 6%[57.1 µM] | i | -4% | 0% | 28µM*
